Only some compounds are listed: those with a hit (about 19% of all), similar ones and a draw of the others.
TDP1 cell CPT: growth inhibition of DT40 Tdp1-/-;hTDP1 cells with camptothecin (screen for TDP1 inhibitors); chicken DT40 Tdp1-/-;hTDP1 cells + 20 nM CPT, ATP luminescence, 48 h; hit rate 12% among 420,000; Potency, µM (top dose mostly 46.2 µM), most hits filed as inhibitors; AID 686979; also: nearly all actives have a fitted effect of over 55% in size
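Chicken DT40 Tdp1-/- cells complemented with human TDP1, 400 cells/well, exposed to compounds plus 20 nM camptothecin for at least 48 h at 37 C; viability read as ATP content by CellTiter-Glo luminescence.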
ELG1 repair inh: ELG1-dependent DNA repair inhibition | Potency, µM (titrated, usually from 46.1 µM), most hits filed as inhibitors | HEK293T ELG1-luciferase reporter, luminescence, 16 h; DNA damage induced by 5-fluorouridine | hit rate 2.3% among 330,000 | AID 504467; also: nearly all actives have a fitted effect of over 55% in size
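Luminescence from the luciferase reporter, measured 30 min after ONE-Glo reagent at room temperature, was the read-out. Beforehand, 2,000 cells per well were exposed for 16 hr at 37 °C to 5-fluorouridine together with compound or vehicle.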
TDP1 cell noCPT: qHTS for Inhibitors of human tyrosyl-DNA phosphodiesterase 1 (TDP1): qHTS in cells in absence of CPT; DT40 Tdp1-/- hTDP1 cells, no CPT, ATP luminescence, 48 h; Potency, µM (doses to about 46.2 µM), hits mostly inhibitors; hit rate 15% among 420,000; AID 686978, 2013; also: nearly all actives have a fitted effect of over 55% in size
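No-CPT arm: Tdp1-/-;hTDP1 DT40 cells (400/well) plus compounds, incubated ≥48 hr at 37 °C. Readout CellTiter-Glo luminescence.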
IL1B secr inh: inhibitors of inflammasome signaling (IL-1 beta secretion); THP-1 LPS/ATP IL-1B secretion, AlphaLISA, 16 h; active compounds read low; hit rate 4.7% among 360,000; activity change, % at 57.5 µM; AID 743279; in the data active = activity change below about -50%; inconclusive = mostly about -30% to -49%
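Secreted IL-1B measured by AlphaLISA bead assay after 16 h compound exposure of THP-1 cells; compounds (final up to 57.5 uM) added 1 h before LPS (250 ng/mL) and ATP (1.25 mM) stimulation; lower signal means less secretion.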
HT1080 IDH1KD tx: toxicity to HT-1080 IDH1 knockdown cells (counter line) | HT-1080 IDH1 knockdown viability, ATP luminescence, 48 h | Potency, µM (doses to about 46.1 µM), hits mostly cytotoxic | hit rate 2% among 360,000
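CellTiter-Glo luminescence after 48 h compound exposure at 37 degrees C of IDH1-knockdown HT-1080 cells in 5% FBS RPMI. %Activity scaled between DMSO wells and cell-free media wells, with curves fitted and assigned curve classes.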
HT1080-NT tox: kills 2HG-producing HT-1080-NT fibrosarcoma cells. HT-1080-NT fibrosarcoma viability, CellTiter-Glo ATP luminescence, 48 h. Potency, µM (titrated, usually from 46.1 µM), most hits filed as cytotoxic. hit rate 1.6% among 360,000;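 also: NT is the 2HG producing partner of a matched IDH1 knockdown line; nearly all actives have a fitted effect of over 55% in size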
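750 cells/well, RPMI + 5% FBS; 2 h settle, compound pin-transfer, 48 h at 37 degrees C. CellTiter-Glo 10 min RT, luminescence. Normalized to DMSO and media-only wells.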
Numbers stand for hits; – = inactive; ? = inconclusive; · = no result shown; [ ] = remark or other dose. Unless noted, calls follow the shape of the dose curve; as a rule, active = well fitted curve in the direction sought with a large enough effect; inconclusive = small, poorly fitted or top-dose-only effect, or another doubt; inactive = no such curve, though single readings can be large; an effect the other way counts as inactive or inconclusive.

SMILES	TDP1 cell CPT	ELG1 repair inh	TDP1 cell noCPT	IL1B secr inh	HT1080 IDH1KD tx	HT1080-NT tox
COc1ccc(Br)cc1/C=C/C(=O)NC(=S)Nc1ccc(CN2CCOCC2)cc1	16µM	–	16µM	–	–	–
Cc1cnc(-n2ncc(C(=O)N(C)CC3CCCN(C)C3)c2C2CC2)nc1-c1cccs1 (centres undefined)	–	·	–	·	·	·
Cc1ccc(-c2cc3nn(-c4ccccc4)c(N)c3c(=O)o2)cc1	?	–	21µM	-56	–	?
Cc1ccc(C)c(Oc2ncnc(N)c2[N+](=O)[O-])c1	–	?	–	–	–	–
CCOC(=O)c1ccc(-c2ccc(/C=C(\C#N)C(=O)NCC3CCCO3)o2)cc1 (centres undefined)	20.6µM	–	23.1µM	–	–	–
COc1ccc(-c2c(C)nn3c(N)c(C#N)cnc23)cc1OC	7.31µM	–	13µM	–	–	–
COC(=O)c1ccc(CN(C)S(=O)(=O)c2cccs2)cc1	–	?	–	–	–	–
CCOc1ccc(NC(=O)CSc2nc3ccsc3c(=O)n2Cc2ccc(C(=O)O)cc2)cc1	–	·	–	–	–	–
O=C(Cc1ccsc1)Nc1ccc(S(=O)(=O)C(F)F)cc1	?	–	?	?	–	–
CCOc1cc(/C=C2/C(=O)N(c3ccccc3)N=C2C)ccc1OC(=O)c1ccco1	?	–	?	–	–	–
O=C1CNc2cc(Cl)ccc2N1	?	·	?	–	–	–
Cc1cccn2c(=O)c3cc(C(=O)NCC4CCCO4)c(=N)n(C4CCCC4)c3nc12 (centres undefined)	–	–	?	–	–	–
CC(C)C1C(=O)N(Cc2cn(Cc3ccco3)nn2)CCS(=O)(=O)N1Cc1ccc(-c2ccncc2)cc1 (centres undefined)	–	·	–	–	–	–
O=C1NC[C@H](c2ccccc2)N(CCc2cccc(F)c2)C1=O	–	–	–	–	–	–
O=C(COC(=O)c1cccc(S(=O)(=O)N2CCOCC2)c1)NCc1ccccc1	–	?	–	–	–	–
Cc1ccc(N(Cc2cccs2)C(=O)COc2cccc(C)c2)cc1	?	·	23.1µM	·	·	·
COc1ccc(Oc2ccccc2C=O)cc1	12µM	–	5.8µM	–	–	–
CC(=O)N1CCN(c2nc3c(F)cc(F)cc3s2)CC1	–	·	–	·	·	·
CS(=O)(=O)c1ncc(Cl)c(C(=O)Nc2ccc(N3CCOCC3)cc2)n1	1.16µM	–	1.12µM	-102.2	1.58µM	3.55µM
CC(C)c1cc(NC(=O)c2ccccc2)cc(C(C)C)c1O	–	–	?	-57	–	–
CCCCCCCCCc1nc2sc3c(c2c(=O)n1NC(=O)c1ccccc1[N+](=O)[O-])CC(C)(C)OC3	?	?	?	-74.4	?	?
CCCS(=O)(=O)NC(=O)C1(C)CCN(C(=O)c2cccc(C)c2C)C1 (centres undefined)	–	·	–	–	–	–
Cc1ccc(-c2csc(NC(=O)CCNC(=O)c3ccccc3Cl)n2)cc1	?	?	?	-53	–	–
Cn1cccc1C(=O)N1CCC2(CCCN(Cc3ccncc3)C2)CC1	–	·	–	·	·	·
O=C(NNc1nc(-c2ccccc2)cs1)c1ccco1	?	?	16.4µM	–	–	?
SMILES	TDP1 cell CPT	ELG1 repair inh	TDP1 cell noCPT	IL1B secr inh	HT1080 IDH1KD tx	HT1080-NT tox
COC(=O)Cc1coc2cc(OC)ccc12	–	–	–	–	–	–
O=C(NCCCN1CCOCC1)c1ccc2c(c1)N(Cc1ccccc1)C(=O)c1ccccc1S2=O (centres undefined)	?	–	–	–	–	–
O=C(CSC1=Nc2ccccc2C2=NC(CC(=O)NC3CCCCC3)C(=O)N12)Nc1ccc(F)cc1 (centres undefined)	?	·	–	·	·	·
Cc1ccc(C(=O)N2CCN(c3ccccc3)CC2)cc1NC(=O)c1ccco1	–	?	–	–	–	–
CC[n+]1c(/C=C/C=C/N(C(C)=O)c2ccccc2)sc2cc(OC)ccc21	3.3µM	–	2.6µM	-117	?	?
C[C@H](N)CCCP(=O)(O)O	–	·	–	·	·	·
Cc1ccc2nc(-c3ccccn3)c(Nc3ccccc3C)n2c1	16.4µM	–	10.3µM	–	13µM	13µM
CC(=O)Nc1ccc(-c2ccnc3c2CC(C(=O)NCCC(F)(F)F)O3)cc1 (centres undefined)	13µM	·	15µM	–	?	–
CC(C)C(=O)Nc1nnc2n1CCS2	–	·	–	·	·	·
Oc1ccccc1/C=N/Nc1nccnc1Cl	4.6µM	?	2.9µM	–	?	?
Cc1ccc(-c2nnc(Nc3cccc(O)c3)c3ccccc23)cc1S(=O)(=O)N1CCOCC1	?	·	12µM	·	·	·
NC1=NC[C@H](Cc2ccccc2)N1CCCCC1CCCCC1	5.2µM	–	5.2µM	?	–	–
Brc1ccc2c(c1)-c1ccccc1C1=NCCN12	1.46µM	·	0.82µM	-103.7	16.4µM	23.1µM
Cc1cccc(C)c1NC(=O)CSc1nc(-c2cccs2)cc(C(F)(F)F)n1	15µM	·	18µM	·	·	·
O=C1NCCc2c1[nH]c1ccccc21	–	–	–	–	–	–
Cc1ccc(NC(=O)/C(C#N)=C/c2ccc(C)s2)c(C)c1	–	?	–	–	–	–
COc1ccc(OC)c(CNC(=O)c2cc3ccc4cccnc4c3[nH]2)c1	?	·	25.9µM	·	·	·
CCN1CCN(CCC(=O)Nc2ccccc2C)CC1	?	–	?	–	–	–
COc1ccc(NS(=O)(=O)c2cccc(NC(=O)C34CCC(CC3)C4)c2)cc1	?	?	20.6µM	–	–	–
CCCCCC(=O)N1CCN(c2ccc(C(C)=O)cc2F)CC1	14.6µM	–	20.6µM	–	–	–
COc1cc(C(=O)NCC(c2cccnc2)N2CCN(c3ccc(F)cc3)CC2)cc(OC)c1OC (centres undefined)	?	?	21µM	–	–	–
COc1cc(C(=O)N2CCc3c([nH]c4ccccc34)C2c2ccc(C)cc2)cc(OC)c1OC (centres undefined)	16.4µM	·	?	·	·	·
CCCN(CCC)c1cc(C)nc2nc(-c3ccc(Cl)cc3)nn12	–	·	–	·	·	·
